High-throughput results deposited in PubChem BioAssay by National Center for Advancing Translational Sciences (NCATS).
MARV entry inh = Marburg virus entry inhibition. Potency, µM (titrated, usually from 37.8 µM), for the others: at the highest dose activity change, negative = inhibition, usual class: inhibitors. Marburg virus pseudotyped entry inhibition, cell reporter. AID 540276. 1.8% of 300,000 active; calls by dose curve; tested in HEK293 cells; note: potency is the fitted concentration of half-maximal effect
FMDV inh = blocks foot and mouth disease virus. Potency, µM (titrated, usually from 57.9 µM), for the others: at the top dose activity change, negative = inhibition, actives largely listed as inhibitors. FMDV antiviral cell-based qHTS. AID 1159524. 1.2% of 410,000 active; calls by dose curve; tested in HEK293T cells; note: read-out not given here; potency is the fitted concentration of half-maximal effect; nearly all actives have a fitted effect of over 45% in size
HCV inh = inhibitors of hepatitis C virus infection. Huh7.5.1 HCVcc-Cre infection, luciferase reporter, 44 h. Potency, µM (series often up to 41.8 µM), for the others: top-dose activity change, negative = inhibition, hits mostly inhibitors. 3.4% of 340,000 active; note: potency is the fitted concentration of half-maximal effect
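Cells (1,000/well) were plated 4 h before compound, then infected with HCVcc-Cre virus (~0.5 moi). After 44 h further culture, infection was read as luciferase luminescence following a 15 min substrate incubation at room temperature.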
LASV entry inh = Lassa virus entry inhibition; Lassa virus pseudotype entry inhibition, cell reporter; Potency, µM (titrated, usually from 37.9 µM), inactives show at the highest dose activity change, negative = inhibition, actives largely listed as inhibitors; 1.2% of 300,000 active; calls by dose curve; tested in HEK293 cells; note: potency is the fitted concentration of half-maximal effect; nearly all actives have a fitted effect of over 50% in size
Giardia FBPA inh = Giardia lamblia aldolase inhibition; purified Giardia FBPA; A8B2U2; Potency, µM (series often up to 59.6 µM), inactives show at the top dose activity, negative = inhibition, hits mostly inhibitors; AID 2451; 0.71% of 290,000 active; note: potency is the fitted concentration of half-maximal effect; nearly all actives have a fitted effect of over 55% in size
Target sequence (A8B2U2 whole entry, looked up): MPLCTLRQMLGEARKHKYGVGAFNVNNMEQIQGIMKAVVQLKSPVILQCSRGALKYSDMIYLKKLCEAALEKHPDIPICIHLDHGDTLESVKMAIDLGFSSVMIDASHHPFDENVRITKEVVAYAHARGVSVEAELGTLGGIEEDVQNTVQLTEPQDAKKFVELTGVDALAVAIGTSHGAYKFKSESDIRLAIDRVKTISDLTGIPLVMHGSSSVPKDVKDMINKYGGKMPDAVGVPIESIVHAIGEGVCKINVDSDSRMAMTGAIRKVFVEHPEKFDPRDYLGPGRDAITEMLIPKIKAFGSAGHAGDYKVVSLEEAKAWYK
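40 nM FBPA preincubated 10 min at RT with compound (up to 57.5 uM final), then substrate plus GAPDH/TPI/NAD/arsenate coupling and diaphorase/resazurin added. Fluorescence read after 20 min at RT, 525/598 nm.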
HCMV inh = blocks human cytomegalovirus replication | HFF cells, HCMV-luciferase reporter, 72 h; active compounds read low | activity change, negative = inhibition, % at 57.5 µM | 4.5% of 410,000 active | AID 1259415; in the data active = activity change below about -60%; inconclusive = no clear call, values can overlap the other calls; inactive = above about -39%
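Steps: HFFs plated, 16 h 37C; compounds added; HCMV-luciferase added to MOI 1 PFU/cell; 72 h 37C; OneGlo reagent, 5 min room temperature; luminescence read, normalized to controls.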
The depositor's hits bear a star; ? = inconclusive; / = no result shown; ! = not active in a repeat; [ ] = remark or other dose. Sampled rows, rich in hits. Any-hit rate of the full collection: about 8.3%. Unless noted, calls come from the whole dose curve; as a rule, active = well fitted curve in the direction sought with a large enough effect; inconclusive = small, poorly fitted or top-dose-only effect, or another doubt; inactive = no such curve, though single readings can be large; an effect the other way counts as inactive or inconclusive. % is set by controls: 0 for no effect and ±100 for the full control effect.

SMILES	MARV entry inh	FMDV inh	HCV inh	LASV entry inh	Giardia FBPA inh	HCMV inh
Cc1cc(-c2csc(N)n2)c(C)n1CCC(C)C	-17%	22µM*	-2%	13%	-24%	?
Cc1nnc2nc(N)[nH]n2c1=O	/	/	/	/	/	57
COc1ccccc1NC(=O)Cc1csc(NC(=O)c2ccccc2)n1	-28%	?	7.1µM*	?	-23%	-69*
COc1cc(C2c3c(-c4cc(C)ccc4O)n[nH]c3C(=O)N2CCCO)ccc1OCCC(C)C (centres undefined)	?	?	/	?	/	-27
Cn1c(=O)c2c(nc(NCc3ccccc3)n2CCCc2ccccc2)n(C)c1=O	?	-23%	?	?	-2%	-9
Cc1cccc(N(CC(=O)Nc2ccccc2C(F)(F)F)S(=O)(=O)c2ccccc2)c1C	?	-1%	/	?	/	-26
Cc1ccc(C(=O)c2cn(Cc3ccccc3C)c3nc(C)ccc3c2=O)cc1	?	-19%	/	?	/	?
COc1cc(N/N=C(\C)c2ccc(N)cc2)nc(-c2ccccc2)n1	/	17%	11µM*	/	-7%	41
CCCNC(=O)c1ccc(COc2ccc(C(C)(C)C)cc2)o1	?	-14%	13µM*	?	6%	3
COc1ccc(-n2c(=O)c(-c3ccc(Cl)cc3)nc3cnc(N(C)C)nc32)cc1	/	-11%	/	/	-3%	/
CCc1ccc2oc(-c3ccc(OC)cc3)cc(=Nc3c(C)n(C)n(-c4ccccc4)c3=O)c2c1	/	-94%	10µM*	/	-10%	?
CC(=O)c1c(C)[nH]c(C(=O)CSc2nc3ccccc3n2C)c1C	?	-31%	?	?	-1%	-78*
Cc1cc(Nc2cc(F)ccc2C)nc(-n2nc(C)cc2C)n1	/	-17%	/	?	/	-80*
Cc1ccc(N2CC(NC(=O)c3ccccc3C(F)(F)F)CC2=O)cc1C (centres undefined)	/	-21%	/	-1%[46.1 µM]	/	44
COc1ccc(CNC(=O)c2cc(-c3ccc(C)cc3)nc3n[nH]c(-c4ccc(Br)cc4)c23)cc1	/	-25%	/	-6%[46.1 µM]	/	12
COc1ccc(-c2csc(=NCCO)n2-c2ccccc2)cc1	?	18µM*	?	-29%[46.1 µM]	-10%	?
C=CCC(C)(O)c1cccc(Br)c1 (centres undefined)	/	/	/	/	5%	/
Nn1c(Nc2ccccc2)nc2sc3c(c2c1=O)CCC3	?	-25%	13µM*	?	-10%	-32
O=C(Nc1ccc(N2CCCC2)c(Cl)c1)c1ccc2c(c1)OCCO2	?	-24%	?	?	/	-4
Cc1ccc2c(c1)nnn2C1CCN(S(=O)(=O)c2ccc(C(=O)N3C(C)CCCC3C)cc2)CC1 (centres undefined)	7.9µM*	?	6.3µM*	?	/	-73*
COc1cccc(OCCCN2CCN(S(=O)(=O)c3ccc(NC(C)=O)cc3)CC2)c1	6.5µM*	14µM*	13µM*	8.2µM*	4%	-81*
CC(=O)c1cn(CCOc2ccc(F)cc2)c2ccccc12	/	?	13µM*	/	-1%	9
Oc1ccc(C(c2nnnn2CCc2ccccc2)N2CCN(c3nc4ccccc4s3)CC2)cc1 (centres undefined)	/	-2%	13µM*	/	-1%	0
Nc1cc(=O)[nH]c(=O)n1CCCc1ccccc1	-2%[46.1 µM]	-1%	1%	-6%[46.1 µM]	/	-73*
N#CSCC(=O)N1c2ccccc2CCc2ccccc21	?	?	?	?	-5%	-102*
SMILES	MARV entry inh	FMDV inh	HCV inh	LASV entry inh	Giardia FBPA inh	HCMV inh
Cc1cc([C@](C)(N)C(=O)O)ccc1P(=O)(O)O	/	-5%	/	/	-12%	/
Cc1nc2ccc(S(=O)(=O)CCC(=O)NCc3ccc(Cl)cc3)cc2s1	/	/	/	/	/	-7
CC1(C)N=C(N)N=C(N)N1c1cccc(CC(=O)Nc2ccccc2)c1	/	-1%	/	/	/	-82*
COc1cnc(-c2ccccn2)[nH]c1=O	?	-15%	14%	-15%	3.5µM*	-12
Cc1sc(NC(=O)c2cccs2)nc1-c1ccccc1	?	?	?	-3%	-2%	114
CCCCNC(=O)C(C)N(CCN(C)C)C(=O)CCCN1C(=O)NC(c2ccc([N+](=O)[O-])cc2)C(C(=O)OCc2ccccc2)=C1C (centres undefined)	/	0%	22µM*	/	/	/
O=C(COc1ccc(S(=O)(=O)N2CCOCC2)cc1)N1CCCCCC1	27%[46.1 µM]	-13%	4%	-11%	4%	-85*
CCN(CC)CCn1c(=N)n(CC(=O)c2ccc(Br)s2)c2ccccc21	7.1µM*	-25%	-88%	?	2%	-97*
O=C(N/N=C/c1cc(Br)c(O)c(Br)c1O)c1ccc2c(c1)OCCO2	-28%[46.1 µM]	31%	?	?	-19%	-82*
O=C(/C=C/c1ccccc1Cl)NCc1cccs1	14%	29%	?	18µM*	1%	37
COc1ccccc1-c1cc2nc(-c3ccccc3)cc(N3CCN(C(=O)c4ccco4)CC3)n2n1	/	4.5µM*	/	/	/	-100*
CCOC(=O)c1c(C)[nH]c(C(=O)Nc2ccc(NC(C)=O)cc2)c1C	?	-17%	?	-3%	0%	-65*
O=S(=O)(Nc1cccc(C(F)(F)F)c1)c1ccc(-c2cnc(C3CC3)o2)cc1	/	-2%	/	?	/	-38
O=C(Nn1c(SCc2cccc([N+](=O)[O-])c2)nc2ccccc2c1=O)c1ccccc1	?	51%	-10%	?	6%	17
Brc1ccc(-c2csc(/N=C/N3CCOCC3)n2)cc1	?	-5%	?	?	-2%	5
O=C(NC1CCCCCCC1)C1CCN(c2nc3ccccc3o2)CC1	?	14µM*	?	?	14%	-88*
O=c1nc(-c2ccccc2)c2ccccc2[nH]1	-5%	?	-7%	1%	-2%	18
CN(C)/C=N/c1c(C#N)cnn1-c1ccccc1	0%	/	-8%	-5%	3%	97
CCOC(=O)c1cccn1C1C(=O)N(Cc2ccc(OC)cc2)c2ccc(OC)cc21 (centres undefined)	/	/	/	/	/	-6
CC1CCCN(CCCNC(=O)c2cc3c(Cl)nc4ccccc4c3s2)C1 (centres undefined)	2.8µM*	-24%	13µM*	?	-2%	-91*!
C=CCN1c2ccccc2[C@]23CCC(=O)N(CC(=O)OC)C2=NC(C(=O)OC)=C(C(=O)OC)[C@H]13	18%[14.2 µM]	/	/	/	/	/
Cc1c(Cl)cccc1NC(=O)CCn1cnnn1	0%[46.1 µM]	-17%	/	-4%[46.1 µM]	/	-2
CC1CN(CCC(=O)NCc2ccc3ncccc3c2)Cc2cc(Cl)ccc2O1 (centres undefined)	/	-4%	/	/	/	/
